About 1,400 (3%) of roughly 47,000 compounds were called active. The entries come from a sample that favours actives as a whole. Unmarked numbers belong to inactive results. Cut-off read from the data, not from the text of the source: active = inhibition above about 30%; inactive = the rest.
Biological target: Ubiquitin carboxyl-terminal hydrolase 28 (Homo sapiens) (UniProt Q96RU2)
Assay: blocks human USP28 ubiquitin-rhodamine cleavage (AID 1645857)
Conditions: purified USP28, Ub-rhodamine cleavage fluorescence, 30 min; at 25 µM; stronger effect = higher value

Sequence of Ubiquitin carboxyl-terminal hydrolase 28 (Homo sapiens) (Q96RU2 whole entry, looked up): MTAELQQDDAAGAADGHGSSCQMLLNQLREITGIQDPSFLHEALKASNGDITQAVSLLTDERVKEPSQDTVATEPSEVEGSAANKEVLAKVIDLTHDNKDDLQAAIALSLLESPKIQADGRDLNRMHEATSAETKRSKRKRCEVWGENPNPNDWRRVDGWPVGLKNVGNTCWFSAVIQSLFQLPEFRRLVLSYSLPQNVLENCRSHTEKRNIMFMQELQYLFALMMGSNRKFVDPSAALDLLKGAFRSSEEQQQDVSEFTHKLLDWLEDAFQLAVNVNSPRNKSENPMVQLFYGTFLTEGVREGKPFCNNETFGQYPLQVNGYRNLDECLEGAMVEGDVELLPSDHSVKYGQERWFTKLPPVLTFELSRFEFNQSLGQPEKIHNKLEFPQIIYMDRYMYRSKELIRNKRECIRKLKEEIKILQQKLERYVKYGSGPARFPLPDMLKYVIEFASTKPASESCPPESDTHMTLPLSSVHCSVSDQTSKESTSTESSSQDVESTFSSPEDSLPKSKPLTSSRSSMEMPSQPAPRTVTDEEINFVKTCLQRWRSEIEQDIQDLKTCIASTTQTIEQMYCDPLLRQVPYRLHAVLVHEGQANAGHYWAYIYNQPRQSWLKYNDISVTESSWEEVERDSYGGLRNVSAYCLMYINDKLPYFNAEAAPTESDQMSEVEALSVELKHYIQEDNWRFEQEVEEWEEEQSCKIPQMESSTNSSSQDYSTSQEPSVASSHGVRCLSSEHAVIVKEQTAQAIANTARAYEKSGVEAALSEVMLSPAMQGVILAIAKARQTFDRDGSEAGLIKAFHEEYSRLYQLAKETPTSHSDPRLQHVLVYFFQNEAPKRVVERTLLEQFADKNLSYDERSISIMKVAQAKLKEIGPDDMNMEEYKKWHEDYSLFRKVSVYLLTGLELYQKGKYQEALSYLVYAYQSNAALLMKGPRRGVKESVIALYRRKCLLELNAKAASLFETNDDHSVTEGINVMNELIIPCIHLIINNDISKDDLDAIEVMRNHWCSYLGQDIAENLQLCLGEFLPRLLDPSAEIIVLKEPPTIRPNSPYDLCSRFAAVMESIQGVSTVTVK

Question: With `COc1ccc(CCNC(=O)CSc2cn(CCNC(=O)c3ccccc3C)c3ccccc23)cc1OC` as the compound, how does the inhibition read?
Answer: 13.1%

Question: For `CS(=O)(=O)N1CCC2(CC1)CN(C(=O)c1ccc3[nH]ccc3c1)Cc1ccccc1O2`, which inhibition is on record?
Answer: 7.47%

Question: For `CC(C)C(=O)Nc1nc2ccc(CCC(=O)Nc3ccc(F)cc3)cc2s1`, which inhibition is on record?
Answer: -0.104%

Question: For `Clc1ccc(C[n+]2cc(-c3ccc(Cl)cc3)n3c2CCC3)cc1`, which inhibition is on record?
Answer: 54.6% (active)

Question: `O=C(COC(=O)C1CCN(S(=O)(=O)c2c(Cl)cccc2Cl)CC1)Nc1ccc2c(c1)CCC2` was tested. Which inhibition did it give?
Answer: 15.4%

Question: Which inhibition does the source give for `CN(Cc1cccnc1Oc1ccccc1)C(=O)c1cnccn1` here?
Answer: -1.11%

Question: For `O=C1NC2(CCCc3ccccc32)C(=O)N1Cc1csc(-c2ccc(Cl)cc2)n1` (centres undefined), which inhibition is on record?
Answer: 2.68%

Question: With `Cc1ccc(S(=O)(=O)NCC(c2ccc3c(c2)CCN3C)N2CCCC2)c(C)c1` (centres undefined) as the compound, how does the inhibition read?
Answer: -0.036%

Question: Which inhibition does the source give for `Cc1ccccc1Nc1nc(N)nc(CSc2ccccc2)n1` here?
Answer: -0.136%

Question: With `COc1ccccc1-c1ccc2nnc(SCC(=O)Nc3ccc4c(c3)OCCO4)n2n1` as the compound, how does the inhibition read?
Answer: 3.38%

Question: For `CC(=O)C[n+]1cc(-c2ccc(C)cc2)n2c1CCC2`, which inhibition is on record?
Answer: -0.406%

Question: `Cc1cc(-c2cc(N)n(-c3ccccc3)n2)c(C)n1-c1cccc(C(F)(F)F)c1` was tested. Which inhibition did it give?
Answer: 3.89%

Question: How did the inhibition turn out when `CCCc1nc2sc3c(N4CCC(C)CC4)ncnc3c2c2c1CCC2` was run?
Answer: 2.73%

Question: Which inhibition does the source give for `COc1ccc(CNC(=O)c2ccccc2-c2ncc(-c3ccccc3)o2)cc1` here?
Answer: 21.9%

Question: With `Cc1ccc(-n2cc(-c3noc(C(=O)Nc4ccc(F)cc4C)n3)nn2)cc1` as the compound, how does the inhibition read?
Answer: 13.4%

Question: For `O=C(NCc1ccc2c(c1)OCO2)c1cncc(NS(=O)(=O)c2ccc3c(c2)OCCO3)c1`, which inhibition is on record?
Answer: 4.62%

Question: `O=C(Cn1cnc2c(sc3ccccc32)c1=O)Nc1ccc2c(c1)OCCO2` was tested. Which inhibition did it give?
Answer: 38.1% (active)

Question: Which inhibition does the source give for `O=C(N[C@@H](Cc1ccccc1)C(=O)N1CCc2ccccc2C1)c1cccnc1` here?
Answer: 5.48%

Question: With `COC(=O)c1cccnc1-n1c(=O)c2cccnc2n(CC(=O)Nc2ccc(C)c(F)c2)c1=O` as the compound, how does the inhibition read?
Answer: -12.4%

Question: `CCOc1ccccc1OC(=O)c1cc(-c2cc(OC)c(OC)c(OC)c2)nc2ccccc12` was tested. Which inhibition did it give?
Answer: -10%

Question: For `Cc1ccccc1NC(=O)Cc1csc2nc(-c3ccc(F)cc3)cn12`, which inhibition is on record?
Answer: 37.7% (active)

Question: `Cc1cccc(OCc2nnc(C3(c4ccc(F)cc4)CCOCC3)o2)c1` was tested. Which inhibition did it give?
Answer: 13.2%

Question: Which inhibition does the source give for `CC1CCN(c2ccc(C(=O)NCc3ccc(F)cc3)cc2[N+](=O)[O-])CC1` here?
Answer: 0.654%

Question: With `COC(=O)c1cc2c(ccn2C)n1CC(=O)NC1CCCC1` as the compound, how does the inhibition read?
Answer: -250%

Question: Which inhibition does the source give for `O=C1C(O)=C(c2ccc(O)c(O)c2)C(=O)C(O)=C1c1ccccc1` here?
Answer: 66.9% (active)

Question: Which inhibition does the source give for `Cc1cccc(NC(=O)c2cnn3c2NC2=C(C(=O)CCC2)C3c2ccccc2)c1` (centres undefined) here?
Answer: -27.3%

Question: `CN1CC(=O)N(C2CCCNC2)Cc2c(NC3CCc4ccccc43)ncnc21` (centres undefined) was tested. Which inhibition did it give?
Answer: 90.6% (active)

Question: `CN1CCC(N(C)C(=O)c2ccc(Cl)c(S(=O)(=O)Nc3ccccc3C(=O)N(C)C3CCN(C)CC3)c2)CC1` was tested. Which inhibition did it give?
Answer: -0.184%

Question: For `Cc1nc2ccccc2n1CCNC(=O)c1ccccc1Cl`, which inhibition is on record?
Answer: -3.71%

Question: `Cc1cc(C)c(-c2nnc(NC(=O)c3ccc(-c4ccccc4)cc3)s2)c(C)c1` was tested. Which inhibition did it give?
Answer: -5.98%

Question: How did the inhibition turn out when `CN(C)c1cccc(NC(=O)N2CC[C@@H]3[C@H]2C(=O)N(C)[C@@H](Cc2ccccc2)C(=O)N3C)c1` was run?
Answer: -0.0135%

Question: `O=C(CN1CCC2(CC=CCN(CCc3ccccc3)C2=O)CC1)Nc1ccc(F)cc1` was tested. Which inhibition did it give?
Answer: -25.4%

Question: With `Cn1c(SCc2ccc(Cl)cc2)nnc1-c1ccc2c(c1)OCCO2` as the compound, how does the inhibition read?
Answer: 41% (active)

Question: How did the inhibition turn out when `CCCCCCCCCCC(C)C1CC(=O)NC(C(C)O)C(=O)NC(C)C(=O)NC(C)C(=O)NC(CCC(N)=O)C(=O)NC(Cc2ccc(O)cc2)C(=O)NC(C(C)CC)C(=O)O1` (centres undefined) was run?
Answer: -4.03%

Question: Which inhibition does the source give for `CCOc1ccc2[nH]c3c(=O)n(Cc4cccnc4)cnc3c2c1` here?
Answer: 13.7%

Question: Which inhibition does the source give for `Cc1cccc(CNC(=O)C2CCN(c3cnc4nccnc4c3)CC2)c1` here?
Answer: -81.1%

Question: `COCCCNC(=O)c1cc2c(=O)n3ccccc3nc2n1Cc1ccccc1` was tested. Which inhibition did it give?
Answer: 9.14%

Question: With `O=CNC1CC2(CCCCC2)Oc2ccccc21` (centres undefined) as the compound, how does the inhibition read?
Answer: -1.81%

Question: How did the inhibition turn out when `COc1ccccc1NC(=O)Nc1ccc(CCc2nc3ccccc3[nH]2)cc1` was run?
Answer: -8.19%

Question: Which inhibition does the source give for `Fc1ccc(-n2cc(-c3ccccc3)c3c(NCc4ccco4)ncnc32)cc1` here?
Answer: -4.6%

Question: For `Cc1noc(CNC(=O)c2cc(-c3ccco3)on2)n1`, which inhibition is on record?
Answer: -29.2%

Question: How did the inhibition turn out when `Clc1cc2nc(N3CCN(c4ccccn4)CC3)c3nncn3c2cc1Cl` was run?
Answer: 36.5% (active)

Question: How did the inhibition turn out when `CCCc1cc(=O)[nH]c(N2CCN(c3ccc(Cl)cc3)CC2)n1` was run?
Answer: 0.253%

Question: How did the inhibition turn out when `O=C(c1cc2c(=O)n3ccccc3nc2n1Cc1ccccc1)N1CCN(c2ccccc2)CC1` was run?
Answer: -0.309%

Question: How did the inhibition turn out when `CC(NS(=O)(=O)c1ccc2c(c1)SCC(=O)N2)c1ccccc1` (centres undefined) was run?
Answer: 13%

Question: How did the inhibition turn out when `CNc1nc2c(c(=O)n1C)CN(C(=O)Nc1ccccc1Oc1ccccc1)CC2` was run?
Answer: 14.2%

Question: For `COc1cccc(N2C(=O)c3cccnc3C2Nc2ccc(C)c(C)c2)c1` (centres undefined), which inhibition is on record?
Answer: -14.4%

Question: With `O=C(Cc1ccccc1F)N1CCCC(c2[nH]nc3nccnc23)C1` (centres undefined) as the compound, how does the inhibition read?
Answer: 1.05%

Question: How did the inhibition turn out when `COc1cc(-c2nc3sc4c(c3c(=O)[nH]2)CCC(C)C4)ccc1OCc1ccc(C)cc1` (centres undefined) was run?
Answer: 13.3%

Question: With `CC(=O)N1CCc2cc(S(=O)(=O)NCC(=O)NCc3ccc4c(c3)OCO4)ccc21` as the compound, how does the inhibition read?
Answer: -1.7%

Question: For `CCc1ccccc1NC(=O)N1CCCC1c1ccnn1CC` (centres undefined), which inhibition is on record?
Answer: 12.8%

Question: `CC(=O)c1ccc(N2CCN(CC(=O)c3c(N)n(Cc4ccccc4)c(=O)n(C)c3=O)CC2)cc1` was tested. Which inhibition did it give?
Answer: -11.8%

Question: With `CCC(Oc1ccccc1)C(=O)NCc1ccc2c(c1)OCO2` (centres undefined) as the compound, how does the inhibition read?
Answer: 6.67%

Question: For `COc1ccc(CCNC(=O)c2ccc3ccccc3c2)cc1OC`, which inhibition is on record?
Answer: 54.7% (active)

Question: `COc1ccccc1NC(=O)N1CCN(Cc2nc3ccccc3o2)CC1` was tested. Which inhibition did it give?
Answer: -5.25%

Question: Which inhibition does the source give for `Cn1nc(C2CCCN(Cc3cc(F)cc(F)c3)C2)c2nccnc21` (centres undefined) here?
Answer: -9.38%

Question: For `CC(C)(C)C(=O)Nc1ccc(SCc2nnc(-c3ccccc3)o2)cc1`, which inhibition is on record?
Answer: 64% (active)

Question: Which inhibition does the source give for `O=C(COc1ccc2ccccc2c1)NCc1nnnn1-c1ccc(Cl)cc1` here?
Answer: 30.4% (active)

Question: `O=C(Cn1cnc2ccccc21)N1CCCc2ccccc21` was tested. Which inhibition did it give?
Answer: 15.3%

Question: With `CSc1ncccc1C(=O)Nc1ccnn1C(C)c1ccncc1` (centres undefined) as the compound, how does the inhibition read?
Answer: -28.1%

Question: For `O=C(Cn1c(=O)n(Cc2ccc3c(c2)OCO3)c(=O)c2ccccc21)NCc1ccco1`, which inhibition is on record?
Answer: 26.3%

Question: For `Cc1ccc(-c2nnc(CCC(=O)O)o2)cc1`, which inhibition is on record?
Answer: -0.555%

Question: Which inhibition does the source give for `CC(C)NC(=O)CN1C(=O)CC(C)Sc2ccc(S(=O)(=O)N3CCCCC3)cc21` (centres undefined) here?
Answer: 13.7%

Question: With `Cc1nc(SCC#N)c2oc3ccccc3c2n1` as the compound, how does the inhibition read?
Answer: -1.32%

Question: With `Cc1ccc(-c2cc3n(n2)CCCN(C(=O)c2ccccn2)C3)cc1` as the compound, how does the inhibition read?
Answer: 0.0245%

Question: `CC1CCN(c2nc(F)c3c(c2F)S(=O)(=O)CCN3Cc2cccnc2)CC1` was tested. Which inhibition did it give?
Answer: -20.5%

Question: `Cc1noc(-c2cccn(Cc3cc(F)ccc3F)c2=O)n1` was tested. Which inhibition did it give?
Answer: 29%

Question: For `Cn1c(CCNC(=O)c2ccc(C(C)(C)C)cc2)nc2cccnc21`, which inhibition is on record?
Answer: -229%

Question: With `CCOc1ccccc1C1c2[nH]c3ccccc3c2C[C@H]2C(=O)N(CCCc3ccccc3)CC(=O)N12` (some centres undefined) as the compound, how does the inhibition read?
Answer: -32.1%

Question: With `Cc1cc(C)n2c(SCC(=O)Nc3cc(C(C)(C)C)nn3-c3ccccc3)nnc2n1` as the compound, how does the inhibition read?
Answer: 6.69%

Question: How did the inhibition turn out when `Cc1cc(C)n(CC2CCCCN2CC(=O)NC2(C#N)CCCC2)n1` (centres undefined) was run?
Answer: 0.626%

Question: With `CC(Nc1nc2ccccc2nc1NS(=O)(=O)c1cc(Cl)ccc1Cl)c1ccccc1` (centres undefined) as the compound, how does the inhibition read?
Answer: -235%

Question: `Cc1c(Cl)cccc1NC(=O)C[n+]1cc(-c2ccc(Cl)cc2)n2c1CCC2` was tested. Which inhibition did it give?
Answer: 10.7%

Question: Which inhibition does the source give for `CCn1c(SCc2cccc(C)c2)nnc1-c1cnccn1` here?
Answer: 58.5% (active)

Question: How did the inhibition turn out when `CC(C)(C)c1ccc(/C=C/C(=O)NCCCn2ccnc2)cc1` was run?
Answer: -4.88%

Question: How did the inhibition turn out when `COc1cc(O)sc1C=Nc1ccc(Oc2ccccc2)cc1` was run?
Answer: 40.7% (active)

Question: Which inhibition does the source give for `Cc1cc(=O)[nH]c(C2CN(C(=O)c3cccc4c3OCCO4)CCO2)n1` (centres undefined) here?
Answer: -1.67%

Question: How did the inhibition turn out when `COc1ccccc1CC(NC(C)=O)C(=O)NC1CCN(C(=O)c2cccc(C)c2)CC1` (centres undefined) was run?
Answer: -1.93%

Question: For `CC(=O)c1ccc(Cc2ncc(C(F)(F)F)cc2Cl)s1`, which inhibition is on record?
Answer: 61% (active)

Question: With `CC(C)(C)c1nn(-c2ccccc2)c2[nH]c(=O)c(CNCCc3ccccc3)cc12` as the compound, how does the inhibition read?
Answer: 20.3%

Question: With `Fc1ccc(CN=C2C(c3ccc4c(c3)OCCO4)=Nc3ncnn32)cc1` as the compound, how does the inhibition read?
Answer: 9.04%

Question: `COc1ccc(CC(=O)Nc2ccc3c(c2)CN(C(=O)c2ccco2)CC3)cc1` was tested. Which inhibition did it give?
Answer: 23.1%

Question: With `COc1ccc(C)cc1NC(=O)Cn1c(=O)nc(N(C)c2ccccc2)c2ccccc21` as the compound, how does the inhibition read?
Answer: 20.4%

Question: `CCOc1ccc(Nc2nc(O)c(CC(=O)Nc3cccc(C)c3)s2)cc1` was tested. Which inhibition did it give?
Answer: 27.4%

Question: How did the inhibition turn out when `CCC(Cc1ccccc1)NS(=O)(=O)c1ccc2c(c1)NC(=O)CS2` (centres undefined) was run?
Answer: 37.3% (active)

Question: With `O=C(Nc1nnc(-c2cccc([N+](=O)[O-])c2)o1)C1CCN(S(=O)(=O)c2ccc3c(c2)CCC3)CC1` as the compound, how does the inhibition read?
Answer: 46.2% (active)

Question: How did the inhibition turn out when `CC(=O)c1ccc(NC(=O)CCCn2nc([N+](=O)[O-])cc2C)cc1` was run?
Answer: 9.41%

Question: For `O=C(N[C@H]1C[C@@H]2C[C@H]1N(C(=O)c1ccc3c(c1)OCO3)C2)c1ccccc1`, which inhibition is on record?
Answer: -126%

Question: For `CC1CCc2c(sc3ncnc(OCc4cccc([N+](=O)[O-])c4)c23)C1` (centres undefined), which inhibition is on record?
Answer: 94.8% (active)

Reference: PubChem BioAssay AID1645857 (Buhrlage Lab, Dana-Farber Cancer Institute and Novartis …, 2021)
